Assay outcomes from PubChem.
CYP2C9 act: human CYP2C9 activators, primary screen, biochemical, luminescence | recombinant CYP2C9, luciferin-H conversion; active compounds read high; factor 1 = untreated enzyme, 0 = blocked | activation factor at 5 µM | 1.4% of 96,000 active;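 active = activation factor of 2 or more for CYP2C9 at a 5 µM dose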
CYP2C9 inhib: blockers of cytochrome P450 2C9 activity – biochemical, luminescence, ADME assay, primary screen; CYP2C9 Supersomes, luciferin-H conversion; 20% of 96,000 active; P11712; inhibition, % at 5 µM;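 active = blocking of liver enzyme CYP2C9 beyond about 50% at 5 µM, limit read from the data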
Cav32 inh: Cav3.2 calcium influx blockers – cell-based, Fluo-4 calcium fluorescence, FDSS, MLSMR library, primary screen. Voltage-dependent T-type calcium channel subunit alpha-1H (Homo sapiens), O95180. Cav3.2-expressing cells; active compounds read low. B-score at 10 µM. 4% of 100,000 active;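 active = single-dose well whose peak fluorescence ratio is a statistical outlier from its plate by either plate-standardised score or position-corrected B-score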
CYP2C19 activ: human CYP2C19 activators, primary screen, biochemical, luminescence | recombinant CYP2C19, luciferin-H EGE luminescence; active compounds read high; 0 = fully inhibited enzyme, 1 = untreated enzyme | Cytochrome P450 2C19 (Homo sapiens), P33261 | 96,000 tested, under 10 active | activation factor at 5 µM | AID 1025, 2008;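 active = activation factor of at least 2 at 5 µM in the primary screen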
CYP2C19 inhib: blockers of cytochrome P450 2C19 activity – biochemical, luminescence, ADME assay, primary screen; CYP2C19 Supersomes, luciferin-H EGE luminescence, 30 min; inhibition, % at 5 µM; 21% of 96,000 active; AID 778, 2007;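 active = CYP2C19 inhibition above a set limit at 5 µM in the primary screen, cut at about 50% in these data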
Each line names hits and unclear results; the compound was inactive in the other large screens. An excerpt weighted towards active compounds, which were near 27% of everything screened.

COc1ccc(N2CCN(C(=O)C3CCCO3)CC2)cc1 (stereo not given)	none
Cc1cc(-n2c(C)cc(C(=O)CSc3nnc4sc5ccccc5n34)c2C)no1	CYP2C19 inhib 87
CC(=O)OC(C(=O)NC1CCCCC1)c1ccc(C#N)cc1 (stereo not given)	none
Cc1ccc(CNC(=O)CSc2c3c(nc4ccc(Cl)cc24)CCCC3)o1	CYP2C9 inhib 61.0
COc1ccc(S(=O)(=O)NCCCN2CCOCC2)c2ccccc12	CYP2C19 inhib 97.0
CC(CN1CCCCC1)OC(=O)Cc1ccc(Cl)cc1 (stereo not given)	CYP2C19 inhib 60.0
N#CC1=C(SCC(N)=O)NC(=O)CC1c1ccccc1Cl (stereo not given)	none
Cc1onc(-c2ccccc2)c1C(=O)Nc1nc(-c2cc(F)ccc2F)cs1	none
CCc1nn(C(C)C(=O)Nc2cccc(C)c2C)c(=O)c2cc3occc3n12 (stereo not given)	CYP2C9 inhib 66.4, CYP2C19 inhib 70.6
COC(=O)c1cc(Br)c(=O)n(Cc2ccco2)c1	none
COc1ccc(S(=O)(=O)NC(C)C(=O)Nc2cccc(C(C)=O)c2)cc1 (stereo not given)	CYP2C9 inhib 64
O=C(NCCc1ccccc1)C1CCN(S(=O)(=O)c2cccc3nsnc23)CC1	CYP2C9 act 2
COc1ccc(S(=O)(=O)N2CCCC(C(=O)Nc3ccc(OC)c(OC)c3)C2)cc1 (stereo not given)	none
Cc1ccc(N(CC(=O)Nc2ccc(C)cn2)S(=O)(=O)c2c(C)nn(C)c2C)cc1	CYP2C9 inhib 84, CYP2C19 inhib 76
O=C(CCSc1nc(-c2ccco2)cc(C(F)(F)F)n1)N1CCN(c2ccccc2)CC1	CYP2C9 inhib 76, CYP2C19 inhib 81
Cn1c(=O)c2c(ncn2CCN(CCO)Cc2ccccc2)n(C)c1=O	none
CCCCC(=O)Nc1ccc(NC(=O)c2ccc3c(c2)OCO3)cc1OC	CYP2C9 inhib 59, CYP2C19 inhib 86
C=CCc1cccc(CNc2c(C)n(C)n(-c3ccccc3)c2=O)c1O	Cav32 inh -4, CYP2C19 inhib 56
C=CCOC(=O)C1=C(C)OC(N)=C(C#N)C1c1c(C)nn(-c2ccccc2)c1Cl (stereo not given)	CYP2C9 inhib 82, Cav32 inh -9.2, CYP2C19 inhib 89
CC(=O)Nc1cccc(NC(=O)c2oc3ccccc3c2C)c1	CYP2C19 inhib 53 (no result: Cav32 inh)
O=C(c1cc(-c2cccs2)nc2ccccc12)N1CCN(S(=O)(=O)c2ccccc2)CC1	CYP2C9 inhib 94.2, Cav32 inh -4.27, CYP2C19 inhib 83.8
COc1ccc(-c2ccc(S(=O)(=O)N3CCOCC3)cc2)cc1	none
COc1ccccc1NC(=O)C1=C(C)Nc2nc(-c3cccs3)nn2C1c1cccc(O)c1 (stereo not given)	CYP2C9 inhib 70 (no result: Cav32 inh)
O=C(c1ccc(Br)cc1)N(C1=NCCCCS1)c1ccccc1	none
COc1ccc(Cn2cnc3c(NS(C)(=O)=O)c(C)c(C)cc32)cc1	CYP2C19 inhib 65.1
CCSc1nnc(NC(=O)c2cccc(OCc3c(C)noc3C)c2)s1	CYP2C9 inhib 86.3, CYP2C19 inhib 88.1
Cc1ccc(S(=O)(=O)N2CCC(=O)N(CCOC(=O)NCc3ccccc3)CC2)cc1	none (no result: CYP2C9 act, CYP2C9 inhib, CYP2C19 activ, CYP2C19 inhib)
Fc1ccc(Oc2nccc(-c3ccc(Cl)cc3)n2)cc1	none
Cc1ccc(S(=O)(=O)Nc2ccc(C(=O)Nc3cc(C)on3)cc2)cc1	none (no result: CYP2C9 act, CYP2C9 inhib, CYP2C19 activ, CYP2C19 inhib)
CN(CC(=O)OCC(=O)NC(=O)c1cccn1C)S(=O)(=O)c1ccc(Cl)cc1	none
CCOC(=O)NCc1ccc(S(=O)(=O)Nc2ccccc2C)cc1	CYP2C19 inhib 68.6
Cc1cc(Cl)c(S(=O)(=O)NC2CCCC2)cc1OCC(=O)NC1CCCCC1	CYP2C19 inhib 52
O=C(OCn1nnc2ccccc2c1=O)C1CCCCC1	CYP2C9 inhib 53, CYP2C19 inhib 72
COc1ccc2[nH]c(=O)c(CN(C(=O)c3ccco3)C3CCCCC3)cc2c1	none
CCOc1ccc(Nc2nc(Cc3nnc(SCC(=O)c4ccc(C)c(C)c4)o3)cs2)cc1	none
O=C(O)C1CCCN1S(=O)(=O)c1ccc(Br)s1 (stereo not drawn) (tested in a mixture with another compound)	CYP2C19 inhib 59
COc1ccc2[nH]c3c(N4CCC(O)(c5cccc(C(F)(F)F)c5)CC4)ncnc3c2c1	CYP2C9 inhib 67
CN(C)C(=O)CSc1nnc2sc3ccccc3n12	none (no result: Cav32 inh)
CCC(CC)C(=O)NCCc1ccc(F)cc1	none
CCOC(=O)c1cnc(SCC(=O)NCc2cccs2)nc1N	CYP2C9 inhib 93, CYP2C19 inhib 80
CCCCn1c(CN2CCN(c3ccccc3)CC2)nc2c1c(=O)n(C)c(=O)n2C	none
Cn1nnnc1P(=O)(c1ccccc1)c1ccccc1	none
COC(C/C=C\[C@@H](O)[C@H](C)OCc1ccccc1)OC	none (no result: CYP2C9 act, CYP2C9 inhib, CYP2C19 activ, CYP2C19 inhib)
CCNC(=O)C1CC(=O)N(Cc2ccc3c(c2)OCO3)C(=Nc2ccc(OCC)cc2)S1 (stereo not given)	none
Cc1nc2ccc(NC(=O)c3c(-c4ccccc4)noc3C)cc2s1	none
COCCNC(=O)COC(=O)CSCc1nc2ccccc2s1	none
COc1cc([C@H]2[C@@H]3CCCC[C@]3(O)CCN2CC(=O)Nc2ccc(C)cc2C)ccc1O	none
COC(=O)c1sc(N)nc1C(C)(C)C	none
CCC(C)(C)n1nnnc1C(c1cc2cc(C)cc(C)c2[nH]c1=O)N1CCN(C(=O)c2ccco2)CC1 (stereo not given)	none (no result: Cav32 inh)
COc1ccc(OC)c(N(CC(=O)Nc2cccnc2)S(=O)(=O)c2ccccc2)c1	CYP2C9 inhib 98, CYP2C19 inhib 98
CC(CC(=O)NCc1ccccc1)C1CCCO1 (stereo not given)	CYP2C9 inhib 60
CN(c1ccccc1)S(=O)(=O)c1cc(C(=O)c2nccn2C)ccc1Cl	CYP2C9 inhib 91, CYP2C19 inhib 99
Cc1ccc2c(CC(=O)NCc3ccc4c(c3)OCO4)coc2c1	CYP2C9 inhib 79, Cav32 inh -4.6, CYP2C19 inhib 52
C=CCNc1ncnc2c1cnn2-c1cccc(C)c1	CYP2C9 inhib 73, CYP2C19 inhib 66
CCC(=O)N1CCc2cc(Br)cc(S(=O)(=O)NCC3CCCN3CC)c21 (stereo not given)	none
COc1cc2c3nnc(-c4ccc(F)cc4)c-3cn(Cc3ccc(C)cc3)c2cc1OC	Cav32 inh -5.8
